Screens: PubChem BioAssay, several laboratories
An excerpt weighted towards active compounds, which were near 3.3% of everything screened.
UHRF1 MBD2 ctr – UHRF1 methyl-DNA binding inhibition; Q96T88; UHRF1 binding to methylated oligo, TR-FRET; inhibition, % at 4.4 µM; 370,000 tested, 0.75% active; AID 687016; in the data active = inhibition above about 21%;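 note: UHRF1 SRA domain binding a hemimethylated CpG hairpin DNA probe; 0% = median of test compound wells and 100% = reference inhibitor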
Target sequence (Q96T88 whole entry, looked up, the tested form may be a part): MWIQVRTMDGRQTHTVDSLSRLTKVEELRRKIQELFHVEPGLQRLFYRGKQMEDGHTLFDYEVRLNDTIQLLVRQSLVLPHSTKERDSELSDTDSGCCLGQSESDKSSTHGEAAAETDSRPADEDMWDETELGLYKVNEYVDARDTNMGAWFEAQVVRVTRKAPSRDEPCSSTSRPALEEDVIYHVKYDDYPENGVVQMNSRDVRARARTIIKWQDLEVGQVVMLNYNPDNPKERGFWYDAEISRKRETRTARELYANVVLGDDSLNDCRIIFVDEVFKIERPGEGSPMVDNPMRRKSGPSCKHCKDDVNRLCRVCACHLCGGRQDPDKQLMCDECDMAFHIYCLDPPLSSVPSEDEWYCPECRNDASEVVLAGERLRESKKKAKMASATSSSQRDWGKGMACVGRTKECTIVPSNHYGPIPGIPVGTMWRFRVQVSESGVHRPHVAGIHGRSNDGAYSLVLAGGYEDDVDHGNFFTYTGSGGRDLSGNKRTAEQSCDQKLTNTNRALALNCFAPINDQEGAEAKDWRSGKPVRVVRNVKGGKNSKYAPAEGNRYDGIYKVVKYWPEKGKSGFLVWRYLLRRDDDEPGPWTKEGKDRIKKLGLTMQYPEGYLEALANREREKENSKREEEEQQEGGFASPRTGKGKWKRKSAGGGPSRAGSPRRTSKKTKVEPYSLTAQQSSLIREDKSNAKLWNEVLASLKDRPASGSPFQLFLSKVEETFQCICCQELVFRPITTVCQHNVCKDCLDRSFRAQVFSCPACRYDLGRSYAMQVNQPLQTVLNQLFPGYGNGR
PfGluPho inh – PfG6PD (Plasmodium falciparum) enzyme inhibition; PfGluPho enzyme, NADPH resazurin-diaphorase fluorescence; inhibition, % at 20 µM; 350,000 tested, 0.78% active; AID 504690;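 active = inhibition reaching at least a set limit at 20 µM in the primary screen, cut at about 59% in these data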;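 note: 0% = DMSO wells with substrate and 100% = DMSO wells lacking glucose-6-phosphate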
MBD2 inh – inhibitors of human MBD2 binding to methylated oligonucleotide; Q9UBB5; TR-FRET; inhibition, % at 4.4 µM; 370,000 tested, 0.31% active; in the data active = inhibition above about 13%
PfM18AAP inh – blocks P. falciparum M18 aspartyl aminopeptidase; AID 1822; 290,000 tested, 1.2% active; recombinant PfM18AAP, H-Glu-NHMec fluorogenic cleavage; inhibition, % at 7.35 µM;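 active = inhibition above the campaign mean inhibition over all tested compounds plus 3 SD, cut at about 28% in these data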;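 note: 0% = plate median of test compound wells and 100% = 2 mM ZnCl2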
PRMT1 FP inh – PRMT1 (human) inhibition, primary screen. Q99873. recombinant PRMT1, activity-based probe fluorescence polarization. inhibition, % at 2.79 µM. 370,000 tested, 1.3% active. AID 652257;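 active = inhibition above about 21% made by adding two undisclosed values, limit read from the data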
PRMT1 confirm – confirmation of human PRMT1 inhibitors; recombinant His-PRMT1, activity-based probe fluorescence polarization; inhibition, % at 2.79 µM; shares compounds with PRMT1 FP inh; 3,300 tested, 42% active;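 active = mean inhibition across replicates above the hit cutoff derived for the earlier primary screen, cut at about 22% in these data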
An asterisk follows results filed as active.

What do the screens show for `O=C(O)c1cc(-c2ccco2)nc2ccc(Br)cc12`?
UHRF1 MBD2 ctr: 16; PfGluPho inh: 18; MBD2 inh: -7; PfM18AAP inh: -5; PRMT1 FP inh: 35*; PRMT1 confirm: 7

How did COc1ccc(-c2nc3c(C(=O)NCCN(C)C)cccc3c3ccccc23)cc1 do in these assays?
UHRF1 MBD2 ctr: -14; PfGluPho inh: 47; MBD2 inh: 13; PRMT1 FP inh: 6

What do the screens show for `COCc1cccc(-c2csc(C(O)c3ccc(F)c(F)c3)n2)c1` (stereo not drawn)?
UHRF1 MBD2 ctr: 7; MBD2 inh: 9; PRMT1 FP inh: 52*; PRMT1 confirm: -1

What do the screens show for `O=C(CN1CCC(NC(=O)Nc2ccc(Cl)cc2)CC1)Nc1ccc2c(c1)OCCO2`?
UHRF1 MBD2 ctr: 0; MBD2 inh: -1; PRMT1 FP inh: 4

Results for Cc1cc(Br)cn2c(Cc3ccccc3C(F)(F)F)c(-c3ccco3)nc12 ?
UHRF1 MBD2 ctr: 19; MBD2 inh: 9; PRMT1 FP inh: 40*; PRMT1 confirm: 23*

What do the screens show for `O=C(O)/C=C/C(=O)NCCC(c1ccccc1)c1ccccc1`?
UHRF1 MBD2 ctr: 0; PfGluPho inh: -28; MBD2 inh: -2; PfM18AAP inh: 4; PRMT1 FP inh: 2

What do the screens show for `CC(=O)Nc1ccc(Sc2ncnc3scc(-c4ccccc4)c23)cc1`?
UHRF1 MBD2 ctr: -1; PfGluPho inh: 6; MBD2 inh: 1; PfM18AAP inh: 5; PRMT1 FP inh: 35*; PRMT1 confirm: 37*

Results for Cc1ccc(/C=N/n2c(COc3ccccc3)n[nH]c2=S)s1 ?
UHRF1 MBD2 ctr: -3; PfGluPho inh: 4; MBD2 inh: -6; PfM18AAP inh: 13; PRMT1 FP inh: 27*; PRMT1 confirm: 4

How did C[C@H](O)[C@@H]1CN2CCc3c([nH]c4cccc(-c5ccccc5)c34)[C@@H]2C[C@@H]1N(C)C(=O)C1CCCCC1 do in these assays?
UHRF1 MBD2 ctr: -3; MBD2 inh: -5; PRMT1 FP inh: -1

How did CC(C)(C)C1=CC(CC(N)=O)(C(C)(C)C)OC1=O (stereo not drawn) do in these assays?
UHRF1 MBD2 ctr: 0; MBD2 inh: -1; PRMT1 FP inh: -3

Results for Cc1[nH]n(-c2ccccc2)c(=O)c1C(=O)c1ccc([N+](=O)[O-])cc1 ?
UHRF1 MBD2 ctr: -2; PfGluPho inh: -24; MBD2 inh: 4; PfM18AAP inh: 0; PRMT1 FP inh: 2

How did c1ccc(C2Nc3cccc4cccc(c34)N2)cc1 do in these assays?
UHRF1 MBD2 ctr: -8; PfGluPho inh: 55; MBD2 inh: -8; PfM18AAP inh: 24; PRMT1 FP inh: 8

What do the screens show for `CC(=O)N1CCc2cc(Br)c(S(=O)(=O)CCC(=O)N3CCN(c4ccccn4)CC3)cc21`?
UHRF1 MBD2 ctr: 0; MBD2 inh: -1; PRMT1 FP inh: 4

What do the screens show for `COC(=O)c1ccccc1NC(=O)N1CSC[C@H]1C(=O)OC`?
UHRF1 MBD2 ctr: -1; PfGluPho inh: -3; MBD2 inh: -2; PfM18AAP inh: -10; PRMT1 FP inh: 30*; PRMT1 confirm: 48*

How did COc1ccc(S[C@]2(C(=O)N3CCN(C(C)=O)CC3)CC(=O)N(C(=O)C3CC3)[C@@H]2c2ccc(OC)cc2)cc1 do in these assays?
UHRF1 MBD2 ctr: 2; MBD2 inh: -1; PRMT1 FP inh: 53*; PRMT1 confirm: 44*

Results for CCOC(=O)c1ccc(NC(=S)N2CCSC2c2ccc(Br)cc2)cc1 (stereo not drawn) ?
UHRF1 MBD2 ctr: 0; PfGluPho inh: 6; MBD2 inh: -2; PfM18AAP inh: 5; PRMT1 FP inh: 82*; PRMT1 confirm: 5

What do the screens show for `CNc1ccc(S(=O)(=O)NCC(=O)NCCCc2ccccc2)cc1[N+](=O)[O-]`?
UHRF1 MBD2 ctr: -9; PfGluPho inh: 17; MBD2 inh: -4; PfM18AAP inh: 3; PRMT1 FP inh: 27*; PRMT1 confirm: 34*

Results for CC(=O)Oc1cccc(N2C(=O)C3C4C=CC(C4=C(C)C)C3C2=O)c1 (stereo not drawn) ?
UHRF1 MBD2 ctr: -1; PfGluPho inh: -11; MBD2 inh: -1; PfM18AAP inh: -6; PRMT1 FP inh: 64*; PRMT1 confirm: 14

Results for O=C(NC1CCN(S(=O)(=O)c2ccc(Cl)c(F)c2)CC1)c1cccnc1 ?
UHRF1 MBD2 ctr: -1; PfGluPho inh: -15; MBD2 inh: -2; PfM18AAP inh: -4; PRMT1 FP inh: -2

What do the screens show for `O=C(CSc1nnc(COc2ccccc2)n1-c1ccc(Cl)cc1)Nc1ccc(OCc2ccccc2)cc1`?
UHRF1 MBD2 ctr: 0; MBD2 inh: 2; PRMT1 FP inh: 2

Results for Cc1ccc(C(C[N+](=O)[O-])c2c(N)n(C)c(=O)n(C)c2=O)cc1 (stereo not drawn) ?
UHRF1 MBD2 ctr: -1; PfGluPho inh: 16; MBD2 inh: -4; PfM18AAP inh: 18; PRMT1 FP inh: 1

What do the screens show for `C=CCSc1nnc(N2C(=O)C(O)=C(C(=O)c3ccco3)C2c2ccccc2F)s1` (stereo not drawn)?
UHRF1 MBD2 ctr: 0; PfGluPho inh: 30; MBD2 inh: 1; PfM18AAP inh: 13; PRMT1 FP inh: 27*; PRMT1 confirm: 10

What do the screens show for `O=C(C1CCCN(S(=O)(=O)c2cccc3ccccc23)C1)N1CCN(Cc2ccccc2)CC1` (stereo not drawn)?
UHRF1 MBD2 ctr: 3; MBD2 inh: 6; PRMT1 FP inh: -3

What do the screens show for `Cc1ccc2cc(CN(C(=O)c3ccco3)c3ccccc3)c(=O)[nH]c2c1`?
UHRF1 MBD2 ctr: 3; PfGluPho inh: -10; MBD2 inh: -6; PfM18AAP inh: 0; PRMT1 FP inh: 53*; PRMT1 confirm: -6

How did COc1ccc(NC(=O)CC2SC(=O)NC2=O)cc1 (stereo not drawn) do in these assays?
UHRF1 MBD2 ctr: -3; PfGluPho inh: -16; MBD2 inh: -4; PfM18AAP inh: -7; PRMT1 FP inh: 53*; PRMT1 confirm: 66*

Results for COc1cccc2sc(NNC(=O)C3COc4ccccc4O3)nc12 (stereo not drawn) ?
UHRF1 MBD2 ctr: -1; PfGluPho inh: 10; MBD2 inh: 2; PfM18AAP inh: 27; PRMT1 FP inh: 4

How did Cc1ccccc1-c1n[nH]c(=S)n1/N=C/C=C/c1ccco1 do in these assays?
UHRF1 MBD2 ctr: 12; PfGluPho inh: 24; MBD2 inh: 2; PfM18AAP inh: 6; PRMT1 FP inh: 29*; PRMT1 confirm: 20

How did COc1ccc(CCN(/C=C2\Sc3ccccc3C2=O)C(C)=O)cc1OC do in these assays?
UHRF1 MBD2 ctr: 4; PfGluPho inh: -4; MBD2 inh: 2; PfM18AAP inh: 3; PRMT1 FP inh: 67*; PRMT1 confirm: 45*

How did C[C@H]1[C@H](N(Cc2ccccc2)Cc2ccccc2)CC[C@@]23CCCN2C(=O)CCC[C@@H]13 do in these assays?
UHRF1 MBD2 ctr: 0; MBD2 inh: 0; PRMT1 FP inh: 1

What do the screens show for `O=C(NN1C(=O)C2C3C=CC(O3)C2C1=O)c1cccc(Br)c1` (stereo not drawn)?
UHRF1 MBD2 ctr: 0; PfGluPho inh: 10; MBD2 inh: -6; PfM18AAP inh: -14; PRMT1 FP inh: 40*; PRMT1 confirm: 8
